SNCA viab count: GF-AFC viability counterscreen for inhibitors of alpha-synuclein gene (SNCA) expression; Potency, µM (series often up to 57.1 µM), for the others: top-dose activity change, negative = cytotoxicity, most hits filed as cytotoxic; HEK-293-SNCA-luc viability, GF-AFC fluorescence, 24 h; AID 1671193, 2021; 150,000 compounds, 0.12% hits;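 note: potency is the fitted concentration of half-maximal effect; 0% = DMSO-treated cells and -100% = medium-only wells without cells; nearly all actives have a fitted effect of over 30% in size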
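Cytotoxicity counterscreen: after 24 h compound treatment of genome-edited SNCA-luciferase HEK-293 cells, live-cell protease substrate GF-AFC read by fluorescence after 30 min; activity scaled between DMSO (0%) and medium-only (-100%), curves Hill-fitted.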
KDM5B inh: Primary screen for KDM5B Histone Demethylases FDH-coupled qHTS; Potency, µM (top dose mostly 57.7 µM), actives largely listed as inhibitors; 220,000 compounds, 2.6% hits; AID 1347165, 2019; KDM5B demethylase, FDH-coupled NADH fluorescence (FDH is formaldehyde dehydrogenase); Lysine-specific demethylase 5B (Homo sapiens), Q9UGL1; note: potency is the fitted concentration of half-maximal effect; 0% is about no effect; nearly all actives have a fitted effect of over 70% in size
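Here, H3K4me3 peptide (12.5 µM in substrate mix) is demethylated by KDM5BΔAP, 200 nM final, after 10 min compound exposure. Formaldehyde product is coupled through FDH (0.25 U/mL in mix) to NADH fluorescence; 30-min ΔRFU feeds dose-response curves.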
SNCA expr inh: Primary qHTS assay for inhibitors of alpha-synuclein gene (SNCA) expression; HEK-293 SNCA-luciferase knock-in, luminescence, 24 h; Potency, µM (top dose mostly 57.2 µM), for inactives: at the top dose activity change, negative = inhibition, actives largely listed as inhibitors; 140,000 compounds, 0.17% hits; AID 1671194, 2021;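 note: potency is the fitted concentration of half-maximal effect; plate controls were DMSO cells for no effect and cell-free wells for full effect; nearly all actives have a fitted effect of over 45% in size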
IP6K1 inhibitor: Primary qHTS assay for small molecule inhibitors of Inositol hexaphosphate kinase 1 (IP6K1). Inositol hexakisphosphate kinase 1 (Homo sapiens), Q92551. IP6K1 kinase, ADP-Glo luminescence, 2 h; hits give low values. activity change, % (series mostly up to about 58 µM). 140,000 compounds, 0.81% hits. AID 1645851, 2021; in the data active = activity change below about -25%; note: % is set by controls: 0 for no effect and ±100 for the full control effect
Target sequence (Q92551 whole entry, looked up): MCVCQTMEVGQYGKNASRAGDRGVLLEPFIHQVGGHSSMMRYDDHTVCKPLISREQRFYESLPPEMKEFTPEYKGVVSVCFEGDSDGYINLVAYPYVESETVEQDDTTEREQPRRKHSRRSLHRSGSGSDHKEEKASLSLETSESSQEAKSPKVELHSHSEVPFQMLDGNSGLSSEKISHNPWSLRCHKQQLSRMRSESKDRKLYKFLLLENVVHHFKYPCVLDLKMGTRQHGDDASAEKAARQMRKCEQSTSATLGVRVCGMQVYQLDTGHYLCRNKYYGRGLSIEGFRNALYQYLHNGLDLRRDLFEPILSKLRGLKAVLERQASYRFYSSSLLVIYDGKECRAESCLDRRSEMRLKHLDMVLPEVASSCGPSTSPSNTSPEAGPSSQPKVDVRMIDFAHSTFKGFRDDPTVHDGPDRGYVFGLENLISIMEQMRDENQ
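ADP-Glo luminescence measures ADP made by human IP6K1 during a 2 h RT reaction with ATP/IP6 (mix at 1.3 mM/130 uM); top library doses 57.5 and 19.1 uM final.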
IP6K1 conf: Confirmatory qHTS assay for small molecule inhibitors of Inositol hexaphosphate kinase 1 (IP6K1) | shares compounds with IP6K1 inhibitor | recombinant IP6K1 kinase, ADP-Glo luminescence, 2 h | Potency, µM (doses to about 49 µM), inactives show top-dose activity change, negative = inhibition, usual class: inhibitors | 1,200 compounds, 13% hits | AID 1645852, 2021; note: potency is the fitted concentration of half-maximal effect; % is set by controls: 0 for no effect and ±100 for the full control effect; nearly all actives have a fitted effect of over 65% in size
The depositor's hits bear a star; ! = not active in a repeat; [ ] = another dose, or the depositor's remark. This is a sample that favours compounds with a hit; in the whole collection about 2.9% have one here. Unless noted, calls come from the whole dose curve; as a rule, active = well fitted curve in the direction sought with a large enough effect; inconclusive = small, poorly fitted or top-dose-only effect, or another doubt; inactive = no such curve, though single readings can be large; an effect the other way counts as inactive or inconclusive.

Screening CCC(C)C1NC(=O)C2CCCN2C(=O)C(CC(C)C(=O)O)OC(=O)CCNC(=O)C(C)N(C)C(=O)C(C(C)C)N(C)C1=O (stereo not drawn) returned SNCA viab count -12%[23.9 µM] and IP6K1 inhibitor 4.
Screening COc1ncc(-c2cnc3[nH]cc(CC(=O)N4CCN(C)CC4)c3c2)cn1 returned SNCA viab count -2%[87.6 µM], KDM5B inh inactive, SNCA expr inh 12%[87.6 µM] and IP6K1 inhibitor 12.
For Cc1[nH]nc2ccc(-c3cncc(OC[C@@H](N)Cc4c[nH]c5ccccc45)c3)cc12 the results were SNCA viab count 19µM*!, SNCA expr inh 0.11µM* and IP6K1 inhibitor 5.
Screening CCOc1ccc2c(n1)CCNC2 returned SNCA viab count 3%[12.5 µM], KDM5B inh inactive, SNCA expr inh 17%, IP6K1 inhibitor -26* and IP6K1 conf -4%.
`CC1(C)CC/C(=C/c2ccc(Cl)cc2)C1(O)Cn1cncn1` (stereo not drawn) gave SNCA viab count 1%, SNCA expr inh -41% and IP6K1 inhibitor 26.
`COc1cc2c(cc1OCc1ccccc1)NC(=O)C21CCN(Cc2cccc(O)c2)CC1` gave SNCA viab count -16%, KDM5B inh inactive, SNCA expr inh 53% and IP6K1 inhibitor -20.
`N=c1c2c(-c3ccccc3)c(-c3ccccc3)n(Cc3ccccc3)c2ncn1C1CCC(O)CC1` (stereo not drawn) gave SNCA viab count -1%, SNCA expr inh inconclusive and IP6K1 conf -10%[115 µM].
For C#CC1(O)CCC2C3CCC4=CC(=O)CCC4=C3C=CC21C (stereo not drawn) the results were SNCA viab count 15% and IP6K1 inhibitor -8.
`CCn1cc(CN2CCN(C(=O)Cc3c(C)noc3C)CC2)ccc1=O` gave SNCA viab count -5%, KDM5B inh 11µM*, SNCA expr inh 45% and IP6K1 inhibitor 3.
For c1ccc2c(c1)OCC(C1=NCCN1)O2 (stereo not drawn) the results were SNCA viab count inconclusive, SNCA expr inh -27%, IP6K1 inhibitor -44* and IP6K1 conf -8%.
Screening Cc1cccc(OCC(=O)N2CCN(Cc3cc(=O)n4nc(-c5ccccc5Cl)sc4n3)CC2)c1 returned SNCA viab count 4%, KDM5B inh inactive, SNCA expr inh 10%, IP6K1 inhibitor -30* and IP6K1 conf 3%.
Screening O=C1NC[C@H]2CN(Cc3nccs3)CCN12 returned SNCA viab count 2%[87.6 µM], KDM5B inh inactive, SNCA expr inh 23%[87.6 µM] and IP6K1 inhibitor 2.
c1cncc(C2=NOC3(CCN(C4CCCCC4)CC3)C2)c1 was read as SNCA viab count inconclusive, KDM5B inh inactive, SNCA expr inh 9%[87.6 µM] and IP6K1 inhibitor 5.
For Cc1nc(-c2cccs2)cc([C@H]2CN3CC[C@H]2C[C@@H]3CO)n1 the results were SNCA viab count -25%[87.6 µM], KDM5B inh 35µM*, SNCA expr inh 3.5µM* and IP6K1 inhibitor 8.
`N#Cc1ccc(NC(=O)Cc2ccc3c(c2)CCC3)cc1Cl` gave KDM5B inh inactive.
Cc1ccc([C@H]2CN(C(=O)C(=O)c3cccn3C)[C@@H]3C4CCN(CC4)[C@H]23)cc1 was read as SNCA viab count -4%, KDM5B inh inactive, SNCA expr inh 1%, IP6K1 inhibitor -30* and IP6K1 conf 9%.
`CC(OC(=O)c1cn(C)c2ccccc12)C(=O)NC(C)(C)C` (stereo not drawn) gave KDM5B inh inactive.
